Compounds without any hit were thinned out: in the full panel of roughly 79,000, 15% have a hit. A number with no mark means an inactive call. Activity calls are given as the source filed them. No stated cut-off is given here; in the data, active means growth inhibition above about 70%; inactive means the rest.
What was measured:
[1] = NCI Yeast Anticancer Drug Screen. Data for the rad50 strain (AID 155);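 further: 0% = growth of vehicle-only cultures of the same strain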; conditions: S. cerevisiae rad50 strain growth inhibition, hits give high values
Summary of the method: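 Compounds were tested on a yeast strain with an engineered DNA damage repair alteration; the reported value is growth inhibition normalised to vehicle treatment.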

[2] = NCI Yeast Anticancer Drug Screen. Data for the mec2-1 strain (AID 157); conditions: S. cerevisiae mec2-1 strain, hits give high values
Summary of the method: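 Test agents were screened against the mec2-1 yeast strain, with defined DNA repair or cell cycle alteration. Growth was scored as inhibition against vehicle-only controls.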

[3] = NCI Yeast Anticancer Drug Screen. Data for the sgs1 mgt1 strain (AID 161);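 further: 0% = growth of cultures given vehicle only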; conditions: S. cerevisiae sgs1 mgt1 strain, hits give high values
Summary of the method: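 Test agents were incubated with a DNA-repair-mutant yeast strain. Growth was then read and compared against vehicle-treated controls.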

[4] = NCI Yeast Anticancer Drug Screen. Data for the cln2 rad14 strain (AID 165);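 further: 0% = growth equal to vehicle treated cultures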; conditions: S. cerevisiae cln2 rad14 strain, hits give high values
Summary of the method: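 Growth of compound-exposed yeast (cln2 rad14 genotype) measured and expressed as inhibition relative to vehicle.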

[5] = NCI Yeast Anticancer Drug Screen. Data for the bub3 strain (AID 167); conditions: S. cerevisiae bub3 mutant strain, hits give high values
Summary of the method: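 Growth of a checkpoint-deficient yeast mutant is measured after compound exposure. Values represent inhibition relative to vehicle.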

[6] = NCI Yeast Anticancer Drug Screen. Data for the mlh1 rad18 strain (AID 175); conditions: S. cerevisiae mlh1 rad18 strain growth inhibition, hits give high values
Summary of the method: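 In this whole-cell yeast screen, a strain with altered DNA damage repair is challenged with compound, and its growth is measured against matched vehicle-treated controls.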

[7] = at 5.0 µM (retest, dose inferred, filed as 0.5)
[8] = at 50.0 µM (retest, dose inferred, filed as 5.0)

SMILES	growth inhibition [1, 7]	growth inhibition [1, 8]	growth inhibition ([1]; at 50.0 µM)	growth inhibition [2, 7]	growth inhibition [2, 8]	growth inhibition ([2]; at 50.0 µM)	growth inhibition [3, 7]	growth inhibition [3, 8]	growth inhibition ([3]; at 50.0 µM)	growth inhibition [4, 7]	growth inhibition [4, 8]	growth inhibition ([4]; at 50.0 µM)	growth inhibition [5, 7]	growth inhibition [5, 8]	growth inhibition ([5]; at 50.0 µM)	growth inhibition [6, 7]	growth inhibition [6, 8]	growth inhibition ([6]; at 50.0 µM)
CC(C)=Cc1cc2c(cc1O)CCC1C2CC[C@@]2(C)C1CC[C@@H]2O (stereo partly specified)	14%	16%	41.2%	-5%	24%	60.1%	-14%	8%	71% (active)	7%	29%	78.6% (active)	-29%	22%	45.8%	-1%	23%	54.2%
O=C(Nc1ccccc1)c1ccc(Cl)cc1Cl	-15%	-21%	1.35%	-9%	-4%	1.85%	-2%	7%	-3.15%	31%	-50%	-7.95%	4%	-34%	8.75%	-6%	-8%	8.05%
CCOC(=O)C(=CNC(=S)Nc1c(CC)cccc1C(C)(C)C)C(=O)OCC	6%	74% (active)	85.2% (active)	-13%	44%	75.5% (active)	-2%	27%	77% (active)	1%	52%	76.3% (active)	-11%	58%	84.2% (active)	-11%	67%	86.8% (active)
Cc1ccc(C)c(NC(=O)CCC(=O)C(C#N)c2cccc3ccccc23)c1 (stereo unspecified)	-22%	10%	-25.4%	3%	11%	14.4%	-12%	-4%	15.9%	-6%	8%	-23.5%	-5%	5%	10.3%	1%	3%	20.6%
CC(C)c1ccc(S(=O)(=O)c2ccc([N+](=O)[O-])cc2[N+](=O)[O-])cc1	98% (active)	91% (active)	93.8% (active)	100% (active)	97% (active)	96.5% (active)	100% (active)	97% (active)	96.8% (active)	76% (active)	94% (active)	94.5% (active)	95% (active)	96% (active)	96.2% (active)	99% (active)	95% (active)	96.2% (active)
Nc1ccc2nc3c(nc2c1)C(=O)c1ccccc1-3	47%	93% (active)	85.5% (active)	10%	93% (active)	86.5% (active)	19%	88% (active)	85% (active)	32%	90% (active)	83% (active)	15%	94% (active)	87.6% (active)	21%	93% (active)	89.5% (active)
COc1ccc([C@H]2c3cc4c(cc3OC(O)(CO)[C@H]2C(=O)O)OCO4)c(OC)c1 (stereo partly specified) (tested in a mixture with another compound)	9%	63%	57%	15%	48%	48.4%	0%	44%	44.1%	0%	35%	28%	-5%	76% (active)	54.5%	6%	86% (active)	80.5% (active)
C[C@]12CCC(=O)C=C1CC[C@@H]1[C@@H]2[C@@H](O)C[C@@]2(C)[C@H]1CC[C@]2(O)C(=O)COC(=O)C1CCCC1	-7%	-10%	76.8% (active)	1%	-1%	19.8%	-2%	-9%	87.7% (active)	-18%	-93%	35.9%	8%	11%	82.8% (active)	-7%	-16%	72.2% (active)
CCCCC(CC(=O)O)c1ccc(Cl)cc1 (stereo unspecified)	-146%	-7%	57.5%	-43%	17%	60.7%	-58%	5%	40.6%	-63%	37%	70% (active)	-61%	28%	54.6%	-133%	13%	66%
C/C(=N\NC(=S)N1CCN(c2ccccn2)CC1)c1ncccn1	2%	-6%	32.5%	-20%	-10%	49.9%	-7%	-13%	45.9%	-2%	7%	83.2% (active)	-10%	-9%	93.6% (active)	-3%	10%	86% (active)
CCOC(=O)/C(=C/c1ccc2ccccc2c1)P(=O)(OCC)OCC	-17%	-15%	76.6% (active)	6%	-13%	69.2%	-6%	-5%	66.8%	10%	19%	71.1% (active)	16%	9%	75.5% (active)	-18%	-7%	58%
CC(C)CCCC(C)[C@H]1CCC(C2C[C@@H](O)[C@@H]3CC(O)[C@@H](O)C[C@]3(CO)C2=O)[C@]1(C)CCO (stereo partly specified)	-14%	99% (active)	92.5% (active)	-13%	99% (active)	92.5% (active)	-6%	99% (active)	91.7% (active)	13%	98% (active)	90.2% (active)	4%	98% (active)	91.6% (active)	-10%	98% (active)	92% (active)
C[N+](C)(C)c1nc(N)nc2c1ncn2C1OC(CO)C(O)C1O (stereo unspecified)	9%	15%	29.5%	12%	-11%	6.5%	9%	3%	-40.6%	-20%	-2%	70.3% (active)	1%	-1%	-27.2%	5%	16%	11%
CC(C)N(C(=O)c1ccc(Cl)c(Cl)c1)C(C)C	-15%	-14%	-0.55%	-14%	4%	10.8%	-1%	0%	15.1%	29%	-26%	13.4%	6%	-25%	9.2%	-12%	0%	-5.65%
CCS(=O)(=O)/C=C/c1ccc2ccccc2n1	-143%	47%	47.3%	-43%	6%	28.9%	-55%	23%	35.2%	-41%	-14%	3.55%	-67%	16%	18.4%	-134%	39%	63.4%
Cc1c(N)cc(I)cc1[N+](=O)[O-]	2%	12%	-4.65%	9%	7%	4.2%	0%	63%	12.8%	6%	-11%	-32.7%	-8%	2%	56.8%	-5%	10%	13.8%
O[C@H]1[C@H]2c3cc4c(cc3CN3CCC(=C[C@@H]1O)[C@H]23)OCO4	13%	98% (active)	91.5% (active)	19%	99% (active)	93.6% (active)	23%	98% (active)	93.2% (active)	77% (active)	98% (active)	90.7% (active)	0%	98% (active)	91.2% (active)	26%	99% (active)	92.2% (active)

Source: PubChem BioAssay (NCI)
